Measurements as given in PubChem BioAssay (NCI).
Compounds without any hit were thinned out: in the full panel of roughly 83,000, 20% have a hit.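 The test compound was applied at a single concentration to cells in 96-well plates for 48 hours, and percent growth was recorded.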 Activity calls are given as the source filed them. How the source made its calls: active means growth percent below 10; inactive means the rest.

Tests used:
Assay in all cases: NCI-60 one-dose screen, 48 h (100 = growth as untreated, 0 = no growth, -100 = all killed)
Conditions in all cases: 10 µM
[1] = test system: T-47D breast
[2] = test system: BT-549 breast
[3] = test system: MDA-MB-435 melanoma
[4] = test system: SW-620 colon
[5] = test system: MCF7 breast
[6] = test system: HCT-116 colon
[7] = test system: HCC-2998 colon
[8] = test system: KM12 colon
[9] = test system: MDA-MB-468 breast

Measured: growth

O=c1[nH][nH]c(Nc2ccccc2)c1N=Nc1ccc(F)cc1
inactive: [1] 36.4% | [2] 65.3% | [3] 99.4% | [4] 109% | [5] 13.9% | [6] 87% | [7] 92.6% | [8] 55.3% | [9] 27.8%

CN1CCO/C1=C(/NC(=O)c1ccc(Cl)cc1)[P+](c1ccccc1)(c1ccccc1)c1ccccc1
active: [9] -19.6%
inactive: [1] 66% | [2] 90.1% | [3] 66.7% | [4] 97.1% | [5] 62.9% | [6] 45.9% | [7] 89.1% | [8] 64.5%

COc1ccc(C(=O)/C=C/c2cc(F)cc(C(F)(F)F)c2)cc1S(N)(=O)=O
active: [1] 6.93% | [2] -73% | [3] -56.2% | [4] -90.6% | [5] -90.6% | [6] -55% | [7] -89.6% | [8] -82.4% | [9] -93.2%

Clc1ccc2c(N/N=C/c3c[nH]c4ccc(Br)cc34)ccnc2c1
active: [1] -54.6% | [2] -79.5% | [3] -77.3% | [4] 2.03% | [5] -56.8% | [6] -10.3% | [7] -92.5% | [8] -81.7% | [9] -94.2%

COC(=O)CC1CC1C1Cc2c(nc(N(C)S(C)(=O)=O)nc2C(C)C)-c2ccc(F)cc21 (stereo unspecified)
inactive: [1] 63.8% | [2] 64.8% | [3] 87.2% | [4] 66% | [5] 67.1% | [6] 44.4% | [7] 101% | [8] 76.2% | [9] 74.9%

COc1cc2c3c(n(CCCNCCO)c(=O)c2cc1OC)-c1nc2c(cc1C3=O)OCO2
inactive: [2] 25.3% | [3] 45.2% | [4] 20.2% | [7] 11.6% | [8] 40.4%
active: [1] 1.91% | [5] -11.4% | [6] -49.8% | [9] -58.8%

CC(=O)c1cc(C(=O)N2c3ccccc3Sc3ccccc32)n2ccc(C)cc12
inactive: [1] 20.8% | [2] 16% | [3] 28% | [4] 25.6% | [5] 26.5% | [7] 32.7% | [8] 28.3%
active: [6] 7.08% | [9] 3.44%

NS(=O)(=O)c1ccc(N=Nc2c(O)n(CC(=O)Nc3ccccc3Br)c3ccccc23)cc1
active: [2] 0.165%
inactive: [1] 38.1% | [3] 50.6% | [4] 44.4% | [5] 10.7% | [6] 21.4% | [7] 39.5% | [8] 36.7% | [9] 35.8%

Cc1ccc(/C(N)=N/c2sc(-c3ccccc3)nc2-c2ccccc2)cc1
inactive: [1] 58.3% | [2] 88.4% | [3] 79.6% | [4] 79.4% | [5] 55.9% | [6] 53.5% | [7] 79.8% | [8] 41.4% | [9] 75.6%

CN1CCN(c2ccc(Nc3nc(NCCCNC(=O)c4ccccc4)c4sccc4n3)cc2)CC1
inactive: [1] 54.3% | [2] 138% | [3] 64.4% | [4] 60.6% | [5] 38.4% | [6] 30.9% | [7] 83.2% | [8] 54.4% | [9] 68.4%

C=C1CCC2C3(C)COC(c4cccc(F)c4)OC3CCC2(C)C1CC(O)C1=CCOC1=O (stereo unspecified)
inactive: [1] 37.9% | [3] 57.7% | [5] 14.2% | [7] 63.1% | [8] 59.6% | [9] 52.1%
active: [2] -4.37% | [4] 6.42% | [6] -7.46%

COc1ccc(CCN2C(=O)/C(=C/c3csc(C#N)n3)SC2=S)cc1
active: [1] -5.27% | [2] -44.6% | [3] -23.6% | [4] -14.6% | [5] -0.841% | [6] -63.2% | [7] -32.8% | [8] -61.4% | [9] -67.2%

O=[N+]([O-])c1ccc(-c2nc(-c3ccccc3)c(-c3ccccc3)n2-c2ccc(S(=O)(=O)Nc3ncccn3)cc2)cc1
inactive: [1] 10.2% | [2] 10.7% | [3] 46.5% | [4] 51.1% | [5] 29.3% | [6] 30.6% | [7] 42.9% | [8] 30.8% | [9] 40%

CCOP(=O)(OCC)O[C@H]1CCC(=O)[C@@H]2[C@H]1[C@H]1C[C@@H]3[C@@]4(C)CCCC(C)(C(=O)OC)[C@@H]4CC[C@@]23C=C1C(C)C (stereo partly specified)
active: [9] 7.96%
inactive: [1] 42.1% | [2] 54.9% | [3] 52% | [4] 56.1% | [5] 33.2% | [6] 32.8% | [7] 58.9% | [8] 50.9%

N#Cc1c(NC(=O)c2ccc(C(F)(F)F)cc2)sc2c1CCC(O)=C2
active: [3] -33.8% | [5] 9.26% | [9] -31.9%
inactive: [1] 22.9% | [2] 58.7% | [4] 17.1% | [6] 23.9% | [7] 47.3% | [8] 18.2%

COc1cc2c3c(n(CCCNC(C)C)c(=O)c2cc1OC)-c1nc2c(cc1C3=O)OCO2
inactive: [1] 43.9% | [2] 49.1% | [7] 65.5%
active: [3] -86.9% | [4] -62.8% | [5] -89.8% | [6] -60.4% | [8] -90.1% | [9] -9.99%

Cc1cccc(NC(=O)CSc2nc3ccc(F)cc3c(=O)n2-c2ccc(Cl)cc2)c1C
inactive: [1] 91.5% | [2] 32% | [3] 83.4% | [4] 80.1% | [5] 69.5% | [6] 44.8% | [7] 94.5% | [8] 88.8% | [9] 80.7%

O=C(CN1CCN(c2ncnc3c2cnn3-c2ccccc2)CC1)Nc1nncs1
inactive: [1] 27.9% | [5] 16.1% | [7] 59.7%
active: [2] -85.9% | [3] 7.14% | [4] -23.9% | [6] 8.23% | [8] 4.55% | [9] -39.8%

N#Cc1c(NC(=O)c2ccc(C(F)(F)F)cc2)sc2c1CCC(=O)C2
active: [1] -36.9% | [2] -80.6% | [3] -41.4% | [4] -63% | [5] -16.9% | [6] -46.3% | [7] -96.7% | [8] -36.3% | [9] -71%
